SMN2 splice up = SMN2 splice variant enhancement. HEK293 SMN2-luciferase splicing reporter, luminescence, 30-36 h. hit rate 2.8% among 210,000. Potency, µM (highest dose often 46.1 µM), without a hit: at the top dose activity change, positive = activation, usual class: activators; also: % of control where 0% means no effect; nearly all actives have a fitted effect of over 55% in size
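HEK293 cells carry an SMN2 minigene-luciferase reporter in which exon 7 inclusion puts luciferase in frame. Cells were seeded at 2000 cells/well, attached for 10-12 hours, then exposed to compounds for 30-36 hours at 37C before ONE-Glo luminescence.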
FLuc counter = inhibits or activates purified firefly luciferase, miR-21 counter-screen. P08659. purified FLuc, Km substrates, luminescence inhibition. Potency, µM (series often up to 57.5 µM), inactives show at the highest dose activity change, negative = inhibition, actives largely listed as inhibitors. hit rate 6.9% among 360,000. AID 588342;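 also: plate controls were vehicle for no effect and reference inhibitor for full effect; nearly all actives have a fitted effect of over 55% in size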
Target sequence (P08659 whole entry, looked up): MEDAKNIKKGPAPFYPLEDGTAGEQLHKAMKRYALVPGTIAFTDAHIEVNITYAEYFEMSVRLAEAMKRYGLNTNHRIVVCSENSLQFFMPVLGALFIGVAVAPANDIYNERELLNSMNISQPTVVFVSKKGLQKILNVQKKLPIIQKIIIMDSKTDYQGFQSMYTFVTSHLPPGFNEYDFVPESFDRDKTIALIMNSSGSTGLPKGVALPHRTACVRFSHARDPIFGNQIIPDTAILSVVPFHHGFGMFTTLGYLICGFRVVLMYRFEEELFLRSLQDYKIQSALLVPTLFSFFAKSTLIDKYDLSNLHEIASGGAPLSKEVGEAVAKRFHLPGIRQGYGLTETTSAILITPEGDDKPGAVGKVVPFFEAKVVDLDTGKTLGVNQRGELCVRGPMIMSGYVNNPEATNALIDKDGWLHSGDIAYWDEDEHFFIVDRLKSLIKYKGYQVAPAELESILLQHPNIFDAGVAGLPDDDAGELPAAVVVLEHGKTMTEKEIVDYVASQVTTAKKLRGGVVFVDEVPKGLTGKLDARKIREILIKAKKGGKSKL
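Purified P. pyralis luciferase, 10 nM final, with Km-level 10 uM D-luciferin and 10 uM ATP in 50 mM Tris acetate pH 7.5, 10 mM Mg acetate, 0.01% Tween-20, 0.05% BSA; 6-point qHTS titration about 60 µM downward; luminescence read.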
ELG1 genotoxic = induces genotoxicity in HEK293T cells with luciferase-tagged ELG1. HEK293T ELG1-luciferase reporter, luminescence, 16 h. Potency, µM (top dose mostly 46 µM), for inactives: at the top dose activity change, positive = activation, hits mostly activators. hit rate 1.3% among 330,000. AID 504466; also: % of control where 0% means no effect; nearly all actives have a fitted effect of over 60% in size
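Genotoxic stress is detected as increased luminescence from luciferase-tagged ELG1 in HEK293T cells, measured with ONE-Glo after a 16 hr treatment at 37 °C.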
Rab9 promoter act = activators of Rab9 promoter. Huh7 Rab9 promoter-luciferase reporter, luminescence, 24 h. Potency, µM (highest dose often 9.22 µM), inactives show top-dose activation, negative = inhibition, actives largely listed as activators. hit rate 2.8% among 320,000; also: % of control where 0% means no effect; nearly all actives have a fitted effect of over 60% in size
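Quantitative HTS format; Huh7 Rab9-luciferase reporter cells (1500/well) receive compound 2 h post-plating, incubate 24 h at 37 °C, then get luciferase reagent for 10 min before luminescence reading.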
ELG1 DNA repair = inhibitors of ELG1-dependent DNA repair in HEK293T cells; HEK293T ELG1-luciferase reporter, luminescence, 16 h; DNA damage induced by 5-fluorouridine; Potency, µM (top dose mostly 46.1 µM), without a hit: at the highest dose activity change, negative = inhibition, actives largely listed as inhibitors; hit rate 2.3% among 330,000; AID 504467; also: % is scaled to controls: 0 for no effect and ±100 for the full control effect; nearly all actives have a fitted effect of over 55% in size
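Quantitative HTS, concentration-response format. 2,000 cells/well co-treated with 5-fluorouridine and compound, 16 hr in 5% CO2 at 37 °C; ONE-Glo luminescence read after 30 min.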
NPC1 prom act = activates the NPC1 promoter. Huh7 NPC1 promoter luciferase reporter, 24 h. Potency, µM (series often up to 9.22 µM), for inactives: at the top dose activation, most hits filed as activators. hit rate 2.4% among 320,000; also: % of control where 0% means no effect; nearly all actives have a fitted effect of over 60% in size
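Compounds in DMSO were transferred onto Huh7 NPC1-luciferase reporter cells pre-incubated 2 h; after 24 h at 37 °C, Amplite reagent was dispensed and luminescence recorded 10 min later.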
An asterisk follows results filed as active; ? = inconclusive; · = no result given; [ ] = another dose, or the depositor's remark. Shown are actives, neighbours in structure and some others; about 9.4% of the full set was active somewhere. Calls follow the shape of the dose curve; as a rule, active = well fitted curve in the direction sought with a large enough effect; inconclusive = small, poorly fitted or top-dose-only effect, or another doubt; inactive = no such curve, though single readings can be large; an effect the other way counts as inactive or inconclusive. Potency is read from the fitted curve at half-maximal effect.

SMILES	SMN2 splice up	FLuc counter	ELG1 genotoxic	Rab9 promoter act	ELG1 DNA repair	NPC1 prom act
O=C(Nc1cccc(Cl)c1)c1cnccn1	·	-12.1%	13.9%	25.2%	14.7%	2.8%
O=C(Nc1nc2c(s1)CCCC2)c1ccc2ncsc2c1	0.501µM*	2.39µM*	?	?	?	?
CCc1ccccc1N1C(=O)N(Cc2ccccc2C)c2ccccc2S1(=O)=O	·	-0.4%	·	·	·	·
C[N+]1(C)CCO[C@](O)(c2ccccc2)C1	-22.3%[9.22 µM]	·	·	·	·	·
O=C(O)CCNCC(=O)O	-3.0%[9.22 µM]	·	·	·	·	·
COc1ccc(CNC(=O)c2cc(-c3ccccc3OC)on2)cc1	-11.3%	16.9µM*	0.4%	-1.7%	-4.1%	-0.7%
COc1ccc(/C=N/NC(=O)c2cc(-c3ccccc3)nc3ccccc23)c(OC)c1	·	16.9µM*	-5.6%	12.1%	11.6µM*	2.8%
Cc1nc2ccc(NC(=O)CCS(=O)(=O)c3ccc(Cl)cc3)cc2s1	-44.1%	-7.0%	1.2%	1.4%	-12.6%	-1.2%
O=C(COc1ccccc1C(=O)NCc1ccccn1)Nc1ccc(Br)cc1	-8.6%	?	-7.6%	0.1%	16.4µM*	6.1%
CCc1ccc2oc(-c3cc(N)cc(C)c3O)nc2c1	?	?	?	?	?	6.3%
Clc1ccc2nc(-c3ccc(Cl)nc3)[nH]c2c1	·	12µM*	?	17.1%[1.84 µM]	?	2.24µM*
C[C@@H]1C[C@H](C)CN(S(=O)(=O)c2cc(Cl)c(Oc3ccc([N+](=O)[O-])cc3Cl)c(Cl)c2)C1	3.2%[9.22 µM]	·	·	·	·	·
COCCNC(=O)Nc1cc(C(=O)NCc2ccc(C(C)C)cc2)ccc1N1CCCC1	·	-15.3%	·	·	·	·
CCOC(=O)c1c(C)[nH]c(C(=O)COC(=O)CNC(=O)c2ccc(Br)cc2)c1C	19.5%	3.9%	0.0%	-0.4%	?	-3.0%
Cc1cc(C)cc(N2C(=O)CSC23C(=O)N(CC(=O)NCCc2ccccc2)c2ccccc23)c1 (stereo unspecified)	·	-7.6%	·	·	·	·
CC1(C)S[C@@H]2[C@H](C(=O)O)N=C(Cc3ccccc3)N2[C@H]1C(=O)O	-15.5%[9.22 µM]	·	·	·	·	·
Cc1ccccc1NC(=O)CSc1nc(-c2ccccc2)cc(=O)[nH]1	·	-10.1%	6.3%	-5.9%	0.9%	-5.1%
Cc1ccc2nc3c(c(N)c2c1)CCN3C	·	-1.2%	-0.7%	-2.6%	-3.7%	-1.4%
Cc1ccnc(NC(=O)c2cccs2)c1	?	15.1µM*	?	2.24µM*	?	3.55µM*
Cc1cccc(C(=O)Nc2sc3c(c2C(=O)O)CCC3)c1	·	16.9µM*	5.9%	25.6%	?	?
O=C(CSc1ccc(F)cc1)N1CCOCC1	·	3.2%	-0.7%	-1.9%	12.6%	0.4%
CC(C)c1ccc(NC(=O)Nc2cnccn2)cc1	·	6.75µM*	?	?	?	?
CC(C)(C)CC(=O)Nc1nnc(SCC(=O)Nc2ccccc2F)s1	-14.6%	-12.1%	-17.5%	0.6%	?	-5.6%
COc1ccc(/C=C2\SC(=O)N(CCNC(=O)C3CSC4(C)CCC(=O)N34)C2=O)cc1 (stereo unspecified)	·	16.9µM*	0.6%	16.9%	22.9%	14.9%
O=C(Nc1sc2c(c1C(=O)O)CCCC2)c1cccs1	?	16.9µM*	-8.4%	2.5%	15.5%	17.5%
SMILES	SMN2 splice up	FLuc counter	ELG1 genotoxic	Rab9 promoter act	ELG1 DNA repair	NPC1 prom act
Clc1ccc(CSc2ncnc3c2ncn3[C@@H]2CCCCO2)cc1	-10.4%[9.22 µM]	·	·	·	·	·
Cc1ccc(C(=O)NC(C)C2CC3CCC2C3)c(C)c1 (stereo unspecified)	·	?	13.4%	27.1%	?	?
COC(=O)CN(c1cc([N+](=O)[O-])ccc1OC)S(C)(=O)=O	·	0.9%	0.7%	2.9%	-12.0%	-0.5%
O=C(Nc1ccc2c(c1)CCC2)c1ccc(Br)o1	12.6µM*	6.75µM*	6.51µM*	3.16µM*	?	3.55µM*
Cc1ccc(N=Cc2cccc(O)c2O)c(C)c1	21.1%	?	-1.6%	8.8%	1.6%	1.4%
O=C(CSc1nnc(NC(=O)c2ccccc2F)s1)Nc1ccccc1F	26.9%	2.69µM*	?	3.55µM*	?	?
Nc1ccc2nc(-c3ccc(Cl)cc3)[nH]c2c1	?	1.9µM*	16.4µM*	?	?	?
Cc1ccc(NC(=O)COc2ccccc2C(=O)NCCc2ccccc2)cc1	·	21.3µM*	-0.4%	8.8%	?	1.8%
CCNC(=O)COc1ccc(Br)cc1Cl	10.3%	?	?	29.6%	?	25.8%
COC(=O)c1ccc(N2OC3(C)C=CC2CC3)cc1 (stereo unspecified)	?	21.3µM*	?	?	?	29.8%
C=CCNC(=O)c1oc2ccc(S(=O)(=O)N3CCC4(CC3)OCCO4)cc2c1C	·	-2.0%	0.3%	-5.5%	?	0.1%
COc1ccc(-c2nc(C)c(CCNC(=O)C(=O)Nc3ccccc3F)s2)cc1	·	-4.1%	·	·	·	·
O=S(=O)(NCC1COc2ccccc2O1)c1ccccc1F (stereo unspecified)	·	·	0.3%	·	0.3%	·
Nc1nc(-c2ccc(NC(=O)c3ccco3)cc2)cs1	·	0.675µM*	?	0.794µM*	?	0.708µM*
COc1cc(-c2nnc3n(CCc4ccccc4)c(=O)c4ccccc4n23)cc(OC)c1OC	-9.1%	-6.2%	-12.5%	10.4%	20.6µM*	2.0%
COc1ccc(C2=NC3(CCCCCC3)N(CC(=O)Nc3cccc(Cl)c3)C2=O)cc1	0.4%	-6.8%	·	·	·	·
Cc1ccc(Nc2nc(C(=O)NCc3ccco3)cs2)cc1	-15.3%	23.9µM*	-2.5%	-2.3%	-16.8%	10.7%
Cc1ccc(/C=N/NC(=O)c2nnn(-c3nonc3N)c2-c2cccs2)cc1	·	9.53µM*	0.0%	1.0%	9.4%	-1.7%
O=C(N/N=C/c1ccc(F)cc1)c1cc[n+]([O-])cc1	·	-0.4%	4.3%	0.1%	9.5%	-2.4%
CC(C)C(C)(C#N)NC(=O)CSc1nc2scc(-c3ccc(F)cc3)c2c(=O)n1Cc1ccccc1 (stereo unspecified)	·	0.3%	0.5%	1.0%	?	0.7%
O=C(O)c1cccc(NC(=O)c2ccc3c(c2)C(=O)N(C2CCCCC2)C3=O)c1	·	0.19µM*	?	1µM*	-2.6%	1.58µM*
Cc1cnc(NC(=O)c2sc3ccccc3c2Cl)s1	1µM*	0.301µM*	0.651µM*	?	?	?
COc1ccc(-c2cc3nc(-c4ccccc4)cc(N4CCC5(CC4)OCCO5)n3n2)cc1	6.1%	-0.4%	-9.4%	-6.5%	20.6µM*	-1.0%
Cc1ccc(C)c(Cn2c3ccccc3c3cnn(CC(=O)NC(C)c4ccccc4)c(=O)c32)c1 (stereo unspecified)	5.9%	-6.1%	·	·	·	·

Bioassay records (PubChem)
